Measured values from PubChem BioAssay (NCI).
The panel holds about 79,000 compounds, 15% with a hit somewhere; the sample as a whole holds those more often. Activity calls are given as the source filed them. Cut-off read from the data, not from the text of the source: active = growth inhibition above about 70%; inactive = the rest.

Experiments:
[1] = NCI Yeast Anticancer Drug Screen. Data for the sgs1 mgt1 strain (AID 161);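 note: 0% = growth of cultures given vehicle only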; details: S. cerevisiae sgs1 mgt1 strain, hits give high values
Procedure, shortened: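 This yeast growth screen uses a strain with defined DNA-repair lesions; compound-treated growth is compared with vehicle-treated growth.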

[2] = NCI Yeast Anticancer Drug Screen. Data for the CLN2oe strain (AID 163);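 note: 0% = growth of vehicle-only control cultures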; details: S. cerevisiae CLN2oe strain, hits give high values
Procedure, shortened: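 Cells of an engineered yeast line with disturbed cell-cycle regulation are treated with compound. Inhibition of growth is then calculated relative to the vehicle-treated reference.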

[3] = NCI Yeast Anticancer Drug Screen. Data for the cln2 rad14 strain (AID 165);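 note: 0% = growth equal to vehicle treated cultures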; details: S. cerevisiae cln2 rad14 strain, hits give high values
Procedure, shortened: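 Strain: cln2 rad14 yeast, altered in cell cycle control and DNA damage repair. Read-out: growth inhibition vs vehicle.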

[4] = NCI Yeast Anticancer Drug Screen. Data for the bub3 strain (AID 167); details: S. cerevisiae bub3 mutant strain, hits give high values
Procedure, shortened: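 Readout: yeast growth inhibition, expressed relative to vehicle-only wells. The test organism is a mutant strain from a panel with lesions in DNA repair or checkpoint genes.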

[5] = NCI Yeast Anticancer Drug Screen. Data for the wt2 strain (AID 169);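 note: 0% = growth of vehicle-treated yeast cultures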; details: S. cerevisiae wt2 strain growth inhibition, hits give high values
Procedure, shortened: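 Growth of compound-treated yeast is measured and expressed as inhibition relative to vehicle-only controls.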

[6] = NCI Yeast Anticancer Drug Screen. Data for the mlh1 strain (AID 171);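 note: 0% = growth of vehicle-treated control cultures of the same strain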; details: S. cerevisiae mlh1 strain growth inhibition, hits give high values
Procedure, shortened: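 Test agents were incubated with yeast bearing a defined DNA damage repair or cell cycle control alteration; values are growth inhibition normalised to vehicle-treated cultures.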

[7] = NCI Yeast Anticancer Drug Screen. Data for the sgs1 strain (AID 173);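 note: 0% = growth of vehicle-only control cultures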; details: S. cerevisiae sgs1 mutant, hits give high values
Procedure, shortened: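 Strain with an altered DNA repair or cell cycle pathway exposed to compound. Growth then measured. Value = inhibition versus vehicle control.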

[8] = NCI Yeast Anticancer Drug Screen. Data for the mlh1 rad18 strain (AID 175); details: S. cerevisiae mlh1 rad18 strain growth inhibition, hits give high values
Procedure, shortened: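 A repair-deficient yeast strain is exposed to test compound, and growth is scored relative to vehicle-treated controls.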

[9] = NCI Yeast Anticancer Drug Screen. Data for the rad18 strain (AID 177); details: S. cerevisiae rad18 mutant growth inhibition, hits give high values
Procedure, shortened: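 DNA-repair-defective yeast; compound treatment; growth inhibition scored against vehicle.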

[10] = at 5.0 µM (retest, dose inferred, filed as 0.5)
[11] = at 50.0 µM (retest, dose inferred, filed as 5.0)

Measured: growth inhibition

N#Cc1ccc(C2NN=CC23C(=O)c2ccccc2OC3c2ccccc2)cc1 (configuration not stated)
active: [1]; [11] 93% | [1]; at 50.0 µM 77.5%
inactive: [1]; [10] -22% | [2]; at 1.2 µM -2% | [2]; at 3.7 µM 2% | [2]; at 11.0 µM 5% | [2]; at 33.0 µM -1% | [2]; at 100.0 µM 5% | [3]; [10] -16% | [3]; [11] 38% | [3]; at 50.0 µM 61% | [4]; at 1.2 µM -7% | [4]; at 3.7 µM 0% | [4]; [10] -28% | [4]; at 11.0 µM 7% | [4]; at 33.0 µM -2% | [4]; [11] 16% | [4]; at 50.0 µM 64% | [4]; at 100.0 µM 0% | [5]; at 1.2 µM 0% | [5]; at 3.7 µM 0% | [5]; at 11.0 µM 2% | [5]; at 33.0 µM 1% | [5]; at 100.0 µM 3% | [6]; at 1.2 µM 0% | [6]; at 3.7 µM -5% | [6]; at 11.0 µM 0% | [6]; at 33.0 µM -2% | [6]; at 100.0 µM 4% | [7]; at 1.2 µM 0% | [7]; at 3.7 µM -4% | [7]; at 11.0 µM -3% | [7]; at 33.0 µM -3% | [7]; at 100.0 µM -1% | [8]; [10] -14% | [8]; [11] 60% | [8]; at 50.0 µM 56.4% | [9]; at 1.2 µM -3% | [9]; at 3.7 µM -4% | [9]; at 11.0 µM -3% | [9]; at 33.0 µM -16% | [9]; at 100.0 µM -1%
